# HP1b chromo inh = inhibitors of HP1-beta chromodomain binding to methylated histone tails. AlphaScreen HP1-beta / biotin-H3K9me3 peptide binding. Potency, µM (doses to about 114 µM), for inactives: top-dose activity change, negative = inhibition, most hits filed as inhibitors. 390,000 tested, 0.56% active. AID 540317; note: nearly all actives have a fitted effect of over 70% in size
#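 HP1-beta protein (50 nM final) preincubated 30 min at room temperature with biotinylated H3(1-18)K9me3 peptide (50 nM) in PBS pH 7.4, 0.01% Tween-20, then compound added for 30 min. AlphaScreen streptavidin donor/nickel chelate acceptor beads (10 ug/mL final), 30 min dark, luminescence read.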
# G9a inh = blocks human histone lysine methyltransferase G9a; Q96KQ7; G9a H3K9 monomethylation, AlphaScreen, 2 h; Potency, µM (titrated, usually from 102 µM), without a hit: at the top dose activity, negative = inhibition, hits mostly inhibitors; 350,000 tested, 8.8% active; AID 504332; note: % is set by controls: 0 for no effect and ±100 for the full control effect; nearly all actives have a fitted effect of over 75% in size
#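 Compounds were preincubated with 20 nM G9a for 15 min, after which biotinylated H3K9 peptide (500 nM) and SAM (20 uM) started a 2 h room-temperature reaction. Monomethylated product was quantified by antibody-based AlphaScreen chemiluminescence.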
# PLK1 PBD block = inhibitors of human PLK1 polo-box domain binding; Plk1 PBD binding of FITC phosphopeptide, fluorescence polarization; Potency, µM, for the others: max response, negative = inhibition, hits mostly inhibitors; 360,000 tested, 2.8% active; AID 720504; note: series mostly up to about 57 µM; % is set by controls: 0 for no effect and ±100 for the full control effect; nearly all actives have a fitted effect of over 65% in size
# 12-LOX inh = inhibitors of human 12S-lipoxygenase ALOX12; Potency, µM (doses to about 108 µM), for the others: at the top dose activity change, negative = inhibition, hits mostly inhibitors; P18054; purified 12hLO, xylenol orange hydroperoxide absorbance; 580,000 tested, 1.1% active; note: % is set by controls: 0 for no effect and ±100 for the full control effect
#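 Purified human 12hLO at 150 nM in 25 mM Hepes, 0.01% Triton X-100, pH 7.0, preincubated 15 min at room temperature with compound. Reaction started with 40 uM arachidonic acid, 30 min at room temperature. Hydroperoxide measured by Fe-xylenol orange, 573/405 nm absorbance ratio.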
# BAZ2B block = inhibitors of human BAZ2B bromodomain; 360,000 tested, 4.4% active; AID 504333; Potency, µM (titrated, usually from 114 µM), for the others: at the top dose activity change, negative = inhibition, hits mostly inhibitors; AlphaScreen BAZ2B-H3K14Ac peptide displacement; Q9UIF8; note: % is set by controls: 0 for no effect and ±100 for the full control effect; nearly all actives have a fitted effect of over 60% in size
#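 Complex of BAZ2B and biotin-H3K14Ac (50 nM apiece) forms over 30 min at RT, then faces library compounds up to 110 uM for another 30 min; AlphaScreen beads added, 20 min dark incubation, luminescence read.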
# JMJD2A Tudor = inhibitors of human JMJD2A Tudor domain. AlphaScreen JMJD2A-Tudor / H3K4me3 peptide binding. O75164. AID 504339. Potency, µM (doses to about 114 µM), for the others: at the highest dose activity change, negative = inhibition, hits mostly inhibitors. 390,000 tested, 4.4% active; note: % is set by controls: 0 for no effect and ±100 for the full control effect; nearly all actives have a fitted effect of over 50% in size
# Starred values were filed as active, the others as inactive; u = inconclusive; x = not tested or not shown; ! = not active in a repeat; [ ] = remark or other dose. Shown are actives, neighbours in structure and some others; about 9% of the full set was active somewhere. Calls come from the whole dose curve; as a rule, active = well fitted curve in the direction sought with a large enough effect; inconclusive = small, poorly fitted or top-dose-only effect, or another doubt; inactive = no such curve, though single readings can be large; an effect the other way counts as inactive or inconclusive. Potency is the fitted concentration of half-maximal effect.
SMILES,HP1b chromo inh,G9a inh,PLK1 PBD block,12-LOX inh,BAZ2B block,JMJD2A Tudor
O=C1NC[C@H](Cc2ccccc2)N(C[C@@H]2CCCN2C[C@H](Cc2ccc(O)cc2)N2C[C@H](Cc3ccc(O)cc3)N(CC3CCCCC3)C(=O)C2=O)C1=O,x,x,3%,u,x,x
O=C(N/N=C/c1ccc(O)cc1O)C(=O)N/N=C/c1ccc(O)cc1O,-7%,28%[59 µM],12µM*,2%,35µM*,2.5µM*
O=C(O)CN1C(=O)/C(=C\c2cn(-c3ccccc3)nc2-c2ccccc2)SC1=S,-21%[57 µM],11µM*,21µM*,x,u,50µM*
O=S(=O)(NCCC1=CCCCC1)c1cccc(Br)c1,319%,156%,-5%,-29%,85%,166%
COC(=O)CSC1=C(C#N)C(c2ccccc2)CC(=O)N1 (stereo not given),31%,-9%[12.7 µM],-8%,18%,5%,-11%
CCN(C(=O)C1CCCCC1)c1nnc(-c2cccnc2)s1,52%,50µM*,-14%,u,u,u
O=C(CCS(=O)(=O)c1ccccc1)Nc1nc2cc3c(cc2s1)OCCO3,38%,u,-18%,-24%,79µM*,-25%
O=C(CCS(=O)(=O)c1ccc(Br)cc1)NC1CCCC1,-28%,45µM*,u,0%,50µM*,50µM*
Cc1nnc(Oc2ccccc2)c2ccccc12,21%,-1%,-6%,14%,-5%,2%
O=[N+]([O-])c1ccc(O)c2ncccc12,-4%,u,-13%,u,3.5µM*,22µM*
COc1ccc(-c2csc(NNC3=NCCCCC3)n2)cc1,u,10µM*,6.7µM*,u,u,u
CCOC(=O)NC(=O)/C(C#N)=N\Nc1ccc(Cl)cc1,-9%,-25%,-4%,u,-37%,-23%
Nc1ccc2nc(-c3ccccc3)[nH]c2c1,-3%,-10%[59 µM],0%,-13%,u,-34%
CC(C)[C@]1(O)CN(C(=O)c2ccc3c(c2)CCCO3)C[C@H]1C,x,x,x,72%,x,x
COc1ccc(S(=O)(=O)Nc2c(O)ccc3ccccc23)cc1OC,71µM*,x,30µM*,u,x,79µM*
Cc1ccc(/C(O)=C2\C(=O)C(=O)N(Cc3cccnc3)C2c2ccccc2[N+](=O)[O-])cc1 (stereo not given),3%,56µM*,-8%,-19%,-22%,-27%
COc1ccc(NS(=O)(=O)c2ccc3oc(=O)ccc3c2)cc1,59%,x,1%,u,-3%,4%
COc1ccc(NC(=O)Cn2c(=O)n(Cc3ccccc3Cl)c(=O)c3cc(OC)c(OC)cc32)cc1,29%,-16%[59 µM],x,-19%,-15%,-3%
CC(O)(c1ccc(F)c(F)c1)c1nc(/C=C/c2ccc(C(F)(F)F)cc2)cs1 (stereo not given),x,x,2%,35µM*,x,x
COc1ccccc1NC(=S)NCc1ccco1,13%,u,-15%,0%,-3%,-23%
CCOC(=O)Cc1c(C)nc2c(-c3ccc(Cl)cc3)c(C)[nH]n2c1=O,37%,50µM*,-10%,8%[57.4 µM],8%,-18%
Nc1nc(=S)c2ncn([C@@H]3O[C@H](CO)[C@@H](O)[C@H]3O)c2[nH]1,u,1.8µM*,21µM*,u,u,5µM*
Cn1cc(/C=C2/SC(=O)N(CC(=O)Nc3ccc4c(c3)OCO4)C2=O)c2ccccc21,13%,26%,-2%,u,-1%,-1%
O=C(c1ccc2ccccc2c1)N(Cc1cccs1)C1CC1,x,x,x,26%,x,x
O=C(c1cc2c(s1)-c1ccccc1OC2)N1CCN(c2ccccc2)CC1,21%,1.1µM*!,-9%,u,4%,-13%
SMILES,HP1b chromo inh,G9a inh,PLK1 PBD block,12-LOX inh,BAZ2B block,JMJD2A Tudor
Cc1ccccc1OCC(O)Cn1c(Br)nc2c1c(=O)[nH]c(=O)n2C (stereo not given),42%,25%,1%,245%,0%,-11%
COc1cc(-c2cc(C(=O)Nc3cc(S(=O)(=O)N4CCOCC4)ccc3C)c3ccccc3n2)cc(OC)c1OC,16%,u,-5%,x,9%,-10%
CCOC(=O)c1c(NC(=O)CSc2nnc(CNC(=O)c3ccco3)n2C)sc2c1CCC2,6%,50µM*,-11%,9%,u,-32%
CC(C)(C)C(=O)Nc1cc(S(=O)(=O)Nc2ccc(Cl)cc2)ccc1O,4%,-42%,-16%,40µM*,-2%,-8%
CCOC(=O)c1ccc(COC(=O)c2ccc3c(c2)-c2ccccc2C3=O)cc1,24%,0%[59 µM],-6%,-10%,7%,-17%
COc1ccc(-n2nc3c(N4CCCC(C(=O)NCc5ccc(C)cc5)C4)nnc(C)c3c2C)cc1 (stereo not given),14%,u,x,u,50µM*,56µM*
CN(Cc1ccccc1)C(=O)CCC1CCN(S(=O)(=O)N(C)C)CC1,17%,23%,-22%,-9%,10%,-3%
O=C(O)c1ccc(N/N=C/c2cccc(C(F)(F)F)c2)cc1,-6%,13%[12.7 µM],-14%,-4%,-15%,-32%
O=C1C(c2ccccc2)=[N+]([O-])c2ccccc21,u,-11%[2.33 µM],0.17µM*,-19%,10µM*,25µM*
Cc1cc(Oc2ccc(=O)n(C)n2)nc(Oc2ccc(=O)n(C)n2)n1,13%,6%[59 µM],1%,276%,6%,-6%
Cc1nc2ccc(N=NC3=C(O)CCCC3=O)cc2s1,30%,40µM*,-11%,u,-34%[57.1 µM],u
CCOc1ccccc1OCC(=O)Nc1cc(S(=O)(=O)N2CCCCC2)ccc1N1CCN(CC)CC1,-14%,3.5µM*,-2%,u,-1%,-24%
S=C(NCCCCc1ccccc1)Nc1cccc(Cl)c1Cl,x,x,x,25µM*,x,x
COc1cc(NC(=O)c2cc3sccc3n2C)cc(OC)c1,21%,u,-6%,u,u,-33%
COc1ccc(NC(=O)c2nc3ccccc3nc2N2CCCC2)cc1OC,x,x,x,1%,x,x
CC(CN(C)C)C(C)(O)Cc1ccc(Cl)cc1 (stereo not given),x,21%[59 µM],x,-6%[22.9 µM],x,x
Cc1ccc(N2C(=O)CC(NNc3nc4ccccc4s3)C2=O)cc1C (stereo not given),22%,11%[59 µM],1%,2%,9%,-6%
COc1cccc(NS(=O)(=O)c2ccc3c(c2)C2C=CCC2C(c2ccc(C(=O)O)cc2)N3)c1 (stereo not given),u,7.9µM*,u,13µM*,45µM*,45µM*
CC(=O)C1=C(C)NC(=S)NC1c1ccccc1 (stereo not given),x,x,x,-4%,x,x
